Here are results for 86 compounds from PubChem BioAssay AID1476 (National Center for Advancing Translational Sciences (NCATS), 2009).

“And” between values parts separate entries of the source, which are not always exact repeats. Identical values can stand only once. Among all 200,000 compounds or so, about 4,500 (2.2%) were called active. Not shown: some 12% with an inconclusive outcome. Calls follow the shape of the dose curve; as a rule, active = well fitted inhibition curve with a large enough effect; inconclusive = small, poorly fitted or top-dose-only effect, or effect the other way; inactive = flat fitted curve, though single readings scatter. Only a selection was taken, and actives are over-represented in it overall. More than one record can exist for a structure, and the calls need not agree.
Potency is read from the fitted curve at half-maximal effect.

Sequence of Cruzipain (Trypanosoma cruzi) (P25779 123-467 limits assumed): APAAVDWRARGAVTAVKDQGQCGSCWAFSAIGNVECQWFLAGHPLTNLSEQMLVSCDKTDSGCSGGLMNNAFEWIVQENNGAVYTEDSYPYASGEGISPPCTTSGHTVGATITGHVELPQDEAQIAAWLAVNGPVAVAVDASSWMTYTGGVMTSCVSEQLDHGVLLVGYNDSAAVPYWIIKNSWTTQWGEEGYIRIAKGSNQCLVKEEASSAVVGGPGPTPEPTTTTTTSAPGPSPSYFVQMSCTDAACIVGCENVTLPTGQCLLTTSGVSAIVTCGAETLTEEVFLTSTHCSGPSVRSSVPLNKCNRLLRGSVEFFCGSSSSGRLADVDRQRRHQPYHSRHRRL

For the experiment, the target named is Cruzipain (Trypanosoma cruzi) (UniProt P25779). Briefly: qHTS Assay for Promiscuous and Specific Inhibitors of Cruzain (without detergent). Also: nearly all actives have a fitted effect of over 40% in size.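 As to max response, negative = inhibition: plate controls were enzyme without inhibitor for no effect and buffer without enzyme for full effect.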 To be noted: purified cruzain, Z-FR-AMC fluorescence, no detergent. In short, it runs like this:
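Detergent-free condition (0.00005% Triton X-100) in acetate buffer pH 5.5 with DTT. 1.5 nM enzyme and compound were pre-mixed 15 min, then 2 uM Z-FR-AMC substrate added; reaction progress from fluorescence change between first and third reads (60 s).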
Consider `CCCc1nc(NCc2ccc3c(c2)OCO3)c2nnn(Cc3ccccc3Cl)c2n1`, for which the Potency was 7.94 µM (active).
For `CCCn1c2ccccc2c2cnn(CC(=O)N3CCCC(C(=O)OCC)C3)c(=O)c21` (stereo not drawn), the max response, negative = inhibition was -0.857% (inactive).
Still for that read-out and setting: for `O=C(CSc1nc2ccccc2nc1Cc1ccccc1)N1CCCCC1` the value was -0.222% (inactive).
Consider `COc1ccc(OC)c(Nc2nc(-c3ccc(O)c(O)c3)cs2)c1`, for which the max response, negative = inhibition is -16.7% (inactive).
With `CCc1ccccc1NC(=O)c1ccc2nc(CCc3ccccc3)oc2c1`, the max response, negative = inhibition was 1.42% (inactive).
Turning to `CCc1ccc(NC(=O)N2CCN(C(=O)c3nsc4ccccc34)CC2)cc1`, the max response, negative = inhibition was -5.87% (inactive).
Turning to `COc1ccc(-c2onc(C)c2C)cc1S(=O)(=O)NCC1CCN(Cc2cccc(F)c2)CC1`, the max response, negative = inhibition was 0.417% (inactive).
On to `O=C(Nc1nc(-c2ccc3c(c2)OCO3)cs1)c1ccncc1`, for which the max response, negative = inhibition is -29.2% (inactive).
Same read-out and setting: in the case of `CCOc1ccc(N(CC)S(=O)(=O)N2CCCC(C(=O)NCc3ccc(Cl)cc3)C2)cc1` (stereo not drawn) it was 19.9% (inactive).
For the compound `O=C(NCc1ccc2c(c1)CCN2C(=O)c1ccccc1)Nc1cc(F)ccc1F`, the max response, negative = inhibition is -19.6% (inactive).
Take `Cc1nc(C)c(-c2csc(NCCc3ccccc3)n2)s1`: the max response, negative = inhibition is -11.5% (inactive).
On to `CS(=O)(=O)c1ccc2nc(NC(=O)C3CCCCC3)sc2c1`, for which the max response, negative = inhibition is 6.38% (inactive).
Consider `COCCNC(=O)c1ccc2c(c1)N=C(C)c1cc(C)ccc1S2`, for which the max response, negative = inhibition was 12.7% (inactive).
On to `CN1c2ccc(Cl)cc2-c2nc(SCC(=O)Nc3cc(F)ccc3F)ncc2S1(=O)=O`, for which the Potency is 12.6 µM (active).
Consider `CCc1ccc(NC(=O)CN2CCSc3ccc(S(=O)(=O)N4CCCC4)cc32)cc1`, for which the max response, negative = inhibition is -26.3% (inactive).
As to `CC(=O)c1sc(NC(=O)c2ccc(C)cc2)nc1C`, the max response, negative = inhibition is -25% (inactive).
Turning to `COc1ccc(-n2c(SCC(N)=O)nc3c(oc4ccccc43)c2=O)cc1`, the max response, negative = inhibition was -4.62% (inactive).
On to `CCc1ccc(S(=O)(=O)n2ccnc2)cc1`, for which the max response, negative = inhibition is 3.23% (inactive).
On to `COCCNC(=O)CSc1c(C)cnc2c1c(=O)n(C)c(=O)n2C`, for which the max response, negative = inhibition was 7.18% (inactive).
With `CCS(=O)(=O)c1ncc(N(Cc2ccc(F)cc2)Cc2ccco2)c(C(=O)Nc2cc(C)ccc2C)n1`, the max response, negative = inhibition is -19.1% (inactive).
`Cc1ccc(-c2nn(CCC(=O)Nc3ccc(Cl)c(Cl)c3)c(=O)c3ccccc23)cc1`: the max response, negative = inhibition is -2.75% (inactive).
In the case of `O=C(CN1CCSc2ccccc21)N1CCN(c2ccccc2)CC1`, the max response, negative = inhibition is -4.92% (inactive).
As to `CCN(CC)S(=O)(=O)c1ccc2c(c1)N(CC(=O)NCc1ccccc1)C(=O)CS2`, the max response, negative = inhibition was 1.54% (inactive).
`CCCn1c(=O)c2c(C(F)(F)F)cc(-c3cccs3)nc2n(CCC)c1=O`: the Potency is 6.31 µM (active).
`Cc1nnc(N2CCCC(C(=O)NCCN(C)C)C2)c2nn(-c3ccccc3)c(C)c12` (stereo not drawn): the max response, negative = inhibition was -14.7% (inactive).
As to `Cc1ccc(C)c(NC(=O)Cn2ccn(-c3ccc(F)cc3)c(=O)c2=O)c1`, the max response, negative = inhibition is -16.8% (inactive).
For the compound `COC(=O)c1cnc(N2CCN(c3ccccc3OC)CC2)c2ccccc12`, the max response, negative = inhibition is 5.66% (inactive).
In the case of `O=c1cc(CN2CCN(c3cccc(Cl)c3)CC2)c2cc3c(cc2o1)CCCC3`, the Potency was 12.6 µM (active).
As for `CCOC(=O)C1CCN(c2nc3c(S(=O)(=O)c4ccc(CC)cc4)nnn3c3ccc(Cl)cc23)CC1`, the max response, negative = inhibition is -25.4% (inactive).
`c1ccc(-c2nnc(SCc3nc4ccccc4[nH]3)o2)cc1`: the Potency was 12.6 µM (active).
For the compound `O=C(NCCc1csc(-c2ccc(C(F)(F)F)cc2)n1)C(=O)Nc1ccc(F)c(Cl)c1`, the max response, negative = inhibition was -2.67% (inactive).
For the compound `CCOC(=O)N1CCN(Cc2oc(CO)cc(=O)c2O)CC1`, the Potency is 1.58 µM (active).
As to `O=c1cc2nc(-c3ccccc3)nc(SCCOc3ccc(Cl)cc3)n2[nH]1`, the max response, negative = inhibition was 8.61% (inactive).
On to `O=C(/C=C/c1ccco1)Nc1ccc(Oc2ccccc2)cc1`, for which the max response, negative = inhibition is -5.89% (inactive).
On to `COc1cc(C2CC(=O)N3CN(Cc4ccccc4)CSC3=C2C#N)ccc1OCc1ccccc1` (stereo not drawn), for which the Potency was 15.8 µM (active).
With `CCOCCn1ccc2c(OCC(=O)NCc3ccc(C)cc3)cccc2c1=O`, the max response, negative = inhibition is 4.16% (inactive).
`Cc1cc(C)cc(OCc2nnc(SCC(=O)Nc3ccccc3)o2)c1`: the max response, negative = inhibition was 4.82% (inactive).
Consider `Oc1c(Cl)cc(Cl)c(Cl)c1Cc1c(O)c(Cl)cc(Cl)c1Cl`, for which the Potency is 31.6 µM (active) and 25.1 µM (active); the max response, negative = inhibition is -18.2% (inactive).
With `C=C(C)COc1ccc(-c2n[nH]c(C)c2-c2ccccc2)c(O)c1`, the max response, negative = inhibition was -10.5% (inactive).
Consider `Cc1ccc(C(=O)Nc2nc(-c3ccccc3)ns2)cc1`, for which the max response, negative = inhibition was 5.68% (inactive).
For the compound `C=CCNc1nnc(C)c2ccccc12`, the max response, negative = inhibition was -10.1% (inactive).
Take `CC(C)OC(=O)c1c(NC(=O)c2ccco2)sc2c1CCCC2`: the max response, negative = inhibition is -12.4% (inactive).
`O=c1cc(-c2ccccc2)n2c(SCc3ccccc3)nnc2[nH]1`: the max response, negative = inhibition is -3.24% (inactive).
For the compound `Oc1ccc(O)c2c(O)cccc12`, the Potency was 12.6 µM (active).
Take `O=C(c1cc2sccc2n1Cc1ccc(F)cc1)N1CCc2ccccc21`: the Potency is 25.1 µM (active).
For the compound `COc1cc(C2c3c(oc4ccccc4c3=O)C(=O)N2c2nc(C)c(C)s2)ccc1O` (stereo not drawn), the max response, negative = inhibition was -4.14% (inactive).
Take `N#Cc1c(NC(=O)CSc2nc3ccccc3c(=O)n2Cc2ccco2)sc2c1CCCC2`: the Potency was 10 µM (active).
For the compound `COC(=O)Cc1nc2ccccc2[nH]1`, the max response, negative = inhibition was -1.4% (inactive).
Regarding `Cc1cc(C(=O)CSc2nc(N)cc(=O)[nH]2)c(C)n1CCc1ccc(Cl)cc1`, the Potency is 12.6 µM (active).
In the case of `CC(=O)c1c(O)c(C)c(O)c(Cc2c(O)c3c(c(C(=O)/C=C/c4ccccc4)c2O)OC(C)(C)C=C3)c1O`, the Potency is 7.94 µM (active) and the max response, negative = inhibition is 24.8% (inactive).
Take `N#Cc1cc([N+](=O)[O-])ccc1Oc1cccc(/C=N/NC(=O)c2ccc(Cl)cc2)c1`: the Potency was 20 µM (active).
For the compound `COc1ccc(NC(=O)CNC(=O)Cn2ccc3ccccc3c2=O)c(OC)c1`, the max response, negative = inhibition is 10.4% (inactive).
As to `Cc1ccc2nc(COc3cccc(NC(=O)c4cccc(Cl)c4)c3)cc(=O)n2c1`, the max response, negative = inhibition was -16.6% (inactive).
With `Cc1ccc(S(=O)(=O)c2nc(-c3cccs3)oc2N2CCCCC2)cc1`, the max response, negative = inhibition is 3.47% (inactive).
Consider `CCOc1ccc(Nc2oc(/C=C/c3ccc(F)cc3)nc2C#N)cc1`, for which the max response, negative = inhibition is -13.4% (inactive).
On the same count and under the same terms, for `CC(=O)c1cccc(NC(=O)CSc2nc3c(c(=O)[nH]2)CCC3)c1` the value was -3.06% (inactive).
Take `CC(C)(C)n1nnnc1C(c1ccc(Cl)cc1)N1CCSCC1` (stereo not drawn): the max response, negative = inhibition is -17.6% (inactive).
Regarding `COCCn1c(=O)c(-c2cccs2)nc2cncnc21`, the max response, negative = inhibition was 2.13% (inactive).
With `O=c1nc2s/c(=C\c3ccco3)c(=O)n2nc1Cc1ccccc1`, the Potency was 25.1 µM (active).
Turning to `Cc1n[nH]c(=O)n1-c1ccc(Oc2ccccc2)cc1`, the max response, negative = inhibition was 4.55% (inactive).
Take `Cc1ccccc1N1CCN(CCCOc2ccc3c(C)cc(=O)oc3c2)CC1`: the max response, negative = inhibition was -15.8% (inactive).
As to `O=C(Nc1ccccc1)/C(=C/c1ccc([N+](=O)[O-])cc1)NC(=O)c1ccccc1`, the Potency is 10 µM (active).
For the compound `COc1ccc(-c2nn(-c3ccccc3)cc2/C=N/Nc2ccccn2)cc1OC`, the max response, negative = inhibition was 18.4% (inactive).
Still for that read-out and setting: in the case of `COc1cc(OC)c(N(C)C(=O)c2cc3c(=O)oc4ccccc4c3s2)cc1Cl` it was 6.95% (inactive).
On to `CC(=O)N1CCCc2cc(S(=O)(=O)N3CCC(C(=O)NC4CCCCC4)CC3)ccc21`, for which the max response, negative = inhibition is 8.72% (inactive).
Still for that read-out and setting: in the case of `Cc1nnc(NC(=O)/C=C/c2ccco2)s1` it was -4.39% (inactive); in that of `Cc1cccc(C(=O)Nc2ccc(-c3nc4ncccc4o3)cc2C)c1`, -6.61% (inactive); in that of `CCCCN(CC)C(=O)c1c[nH]c2ccc(S(=O)(=O)Nc3cccc(OC)c3)cc2c1=O`, -1.35% (inactive).
As to `Cc1[nH]c2ccccc2c1C(=O)COC(=O)C(C)C`, the max response, negative = inhibition was 3.26% (inactive).
Take `COc1ccc(CCNC(=O)Cn2c(=O)n(-c3ccccc3)c(=O)c3c(C)c(C)sc32)cc1OC`: the max response, negative = inhibition is -8.34% (inactive).
In the case of `O=C(Nc1cc2c3c(c1)C1CCCC1CN3CC1CCCC21)c1ccc([N+](=O)[O-])cc1` (stereo not drawn), the Potency was 25.1 µM (active).
Turning to `O=C(COc1ccc([N+](=O)[O-])cc1)Nc1ccc(N2CCCC2)cc1`, the Potency is 7.94 µM (active).
With `O=C(CCS(=O)(=O)c1ccccc1)N(Cc1cccnc1)c1nc2c(F)cccc2s1`, the max response, negative = inhibition is 15.4% (inactive).
For `COc1ccc(CNC(=O)CCc2c(C)nn(-c3ccc(N4CCCC4)nn3)c2C)cc1`, the max response, negative = inhibition was 3.65% (inactive).
Consider `COc1ccccc1/C=C/C1=NC(=C\N(C)C)/C(=O)O1`, for which the max response, negative = inhibition is -2% (inactive).
Turning to `CCc1cc(C(N)=O)c(NC(=O)c2ccc(OC)cc2)s1`, the max response, negative = inhibition was -3.04% (inactive).
Consider `CCc1ccc(-c2cc(C(=O)NCc3ccco3)c3ccccc3n2)s1`, for which the max response, negative = inhibition was -8.4% (inactive).
As for `CC(=O)CCC(=O)c1ccc2ccccc2c1`, the max response, negative = inhibition was 1.86% (inactive).
On to `Cc1ccccc1-c1nc2cc(NC(=O)c3cccc(OCCC(C)C)c3)ccc2o1`, for which the max response, negative = inhibition is -8.64% (inactive).
Same read-out and setting: for `CC(=O)c1ccc(N2CCN(c3nc4c(S(=O)(=O)c5ccccc5)nnn4c4ccc(Cl)cc34)CC2)cc1` the value was 0.808% (inactive).
On to `COc1ccc(S(=O)(=O)N(C)CC(=O)Nc2ccc3c(c2)OCCO3)cc1OC`, for which the max response, negative = inhibition was -3.41% (inactive).
For `CCN(C(=O)CSc1nnc(C)n2c1cc1occc12)c1ccccc1`, the max response, negative = inhibition is -4.51% (inactive).
`COc1ccc(NC(=O)Cn2c(=O)n(CCC(C)C)c(=O)c3cccnc32)cc1Cl`: the max response, negative = inhibition is -5% (inactive).
For the compound `Cc1cccc(NC(=O)COc2ccccc2C)n1`, the max response, negative = inhibition was 10.4% (inactive).
Take `Cc1ccc2c(=O)cc(C(=O)Nc3sc4c(c3C(=O)NCc3cccnc3)CCCC4)oc2c1`: the max response, negative = inhibition was -7.89% (inactive).
Turning to `Cc1ccc2nc(S(=O)(=O)O)[nH]c2c1`, the max response, negative = inhibition is -1.87% (inactive).
